In PubChem BioAssay AID362 (NMMLSC, 2006):
Among all 4,300 compounds or so, about 60 (1%) were called active. What follows is part of a selection rich in actives, with near analogues and random picks from the rest. Unmarked numbers belong to inactive results.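 How the source made its calls: active means inhibition of labelled peptide binding to the formyl peptide receptor of at least 65%; inactive means the rest.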

target: fMet-Leu-Phe receptor (Homo sapiens) (UniProt P21462); experiment: small-molecule ligands of human FPR – U937-FPR cells, fMLFK-FITC, flow cytometry, primary screen (AID 362); conditions: fMLFK-FITC displacement; active compounds read high, concentration not given here;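 on inhibition: plate controls were buffer control wells for no effect and unlabeled fMLFF blocking peptide for full effect; higher means less cell fluorescence so more probe displaced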
Sequence (P21462 whole entry, looked up): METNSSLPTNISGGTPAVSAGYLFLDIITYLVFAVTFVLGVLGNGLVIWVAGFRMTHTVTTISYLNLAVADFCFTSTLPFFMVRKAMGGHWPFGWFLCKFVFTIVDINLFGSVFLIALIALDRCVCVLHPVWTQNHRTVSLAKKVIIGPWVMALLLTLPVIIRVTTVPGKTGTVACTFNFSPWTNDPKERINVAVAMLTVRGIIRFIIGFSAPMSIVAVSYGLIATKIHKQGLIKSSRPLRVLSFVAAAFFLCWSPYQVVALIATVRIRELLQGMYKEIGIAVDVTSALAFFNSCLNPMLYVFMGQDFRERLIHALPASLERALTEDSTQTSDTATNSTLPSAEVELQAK

Row | Compound | inhibition
1 | CCOC(=O)c1cccc(N2C(=O)C3C(C2=O)C2C=CC3C23CC3)c1 (stereo unspecified) | 5.1%
2 | O=C(CSc1nc2ccccc2c(=O)n1CC1CCC(C(=O)NCc2ccccc2Cl)CC1)NC1CCCC1 (stereo unspecified) | 4.5%
3 | COc1ccccc1C1Nc2c(C(=O)O)cccc2C2C3CCC(C3)C12 (stereo unspecified) | 20.9%
4 | CCOC(=O)c1ccc(-c2c(C(F)(F)F)oc3cc(O)c(CC)cc3c2=O)o1 | 79.1% (active)
5 | CCOC(=O)c1c(NC(=O)C2C3CCC(C3)C2C(=O)O)sc(C)c1-c1ccc(C(C)(C)C)cc1 (stereo unspecified) | 63.6%
6 | CC(=O)N1c2ccc(S(=O)(=O)N(CC(C)C)CC(C)C)cc2CC1C (stereo unspecified) | inactive
7 | O=c1oc2cc(O)ccc2c2c1CCCC2 | inactive
8 | CC1=C(C(=O)OC2CCCCC2)C(c2ccc(Cl)c([N+](=O)[O-])c2)C2=C(CCCC2=O)N1 (stereo unspecified) | inactive
9 | CCCc1cc2c(=O)c(-c3nc4ccccc4s3)c(C)oc2cc1OC(C)=O | inactive
10 | CCOc1cc(C2C(C(=O)OC3CCCCCC3)=C(C)NC3=C2C(=O)CCC3)cc([N+](=O)[O-])c1O (stereo unspecified) | 66.4% (active)
11 | N#CC1=C(SCC(=O)Nc2ccc(Br)cc2)NC(=O)C(C#N)C12CCCCC2 (stereo unspecified) | 79.2% (active)
12 | CCCc1cc(=O)oc2cc(OC(C)=O)cc(OC(C)=O)c12 | 77.3% (active)
13 | CCOC(=O)c1c(-c2ccc(C)cc2)csc1NC(=O)C1CCCCC1C(=O)O (stereo unspecified) | 15.5%
14 | CC(C)CCn1c(CN2CCN(C(c3ccccc3)c3ccccc3)CC2)nc2c1c(=O)n(C)c(=O)n2C | inactive
15 | Cc1ccn2c(NC(=O)C(C)(C)Oc3ccc(Cl)cc3)c(-c3cccs3)nc2c1 | 6%
16 | CCCc1cc(-c2n[nH]c(C)c2-c2ccc(C(=O)OCC)o2)c(O)cc1O | 10.6%
17 | CC(C)CN(CC(C)C)S(=O)(=O)c1ccc(C(=O)Nc2cccc(-c3nc4ccccc4[nH]3)c2)cc1 | 4.7%
18 | CCCOC(=O)C1=C(C)NC2=C(C(=O)C(C(=O)OC)C(C)C2)C1c1ccc(N(C)C)cc1 (stereo unspecified) | 23.6%
19 | O=C(CSc1nc(-c2ccccc2)nc2c1CCCC2)N1CCCCC1 | 86.8% (active)
20 | CC1(C)CC(=O)C2=C(C1)OC(N)=C(C#N)C2(C)C | inactive
21 | CC1(C)CC(=O)C2=C(C1)Nc1[nH]n(-c3ccccc3)c(=O)c1C2c1cccs1 (stereo unspecified) | 50.9%
22 | C=C(C)Cn1c(SCC(=O)c2ccccc2)nc2c(c1=O)C1(CCCC1)Cc1ccccc1-2 | inactive
23 | COc1ccc(OC)c(C2/C(=C(/O)c3ccc(C)cc3)C(=O)C(=O)N2CC(C)C)c1 (stereo unspecified) | 86.7% (active)
24 | CCOc1ccc(C2C(C#N)=C(N)OC3=C2C(=O)CC(C)(C)C3)cc1 (stereo unspecified) | 15.2%

Row | Compound | inhibition
25 | CCCCNC(=O)c1cn(CC(C)C)c(=O)c2c1c1ccccc1n2C | inactive
26 | CCCCN(C)Cc1c(O)ccc2c(=O)c(-c3ccccc3OC)c(C(F)(F)F)oc12 | 3.4%
27 | CCCOC(=O)c1c(NC(=O)C2CCCCC2C(=O)O)sc(C)c1C (stereo unspecified) | 35.7%
28 | CC(C)C(C(=O)O)n1c(O)c(C2=c3cc(Br)ccc3=NC2=O)sc1=S (stereo unspecified) | 95.3% (active)
29 | CCOc1ccc(C2C(C(=O)OC(C)C)=C(C)NC3=C2C(=O)C(C(=O)OC)C(C)C3)cc1 (stereo unspecified) | 13.6%
30 | Cc1ccc(-n2c3c(c(=O)[nH]c2=O)C(NC(=O)c2ccccc2C)(C(F)(F)F)C(=O)N3)cc1 (stereo unspecified) | 10.6%
31 | CCOC(=O)c1c(NC(=O)C2CCCCC2C(=O)O)sc(C)c1-c1ccc(F)cc1 (stereo unspecified) | 57.3%
32 | N#CCCN(C(=O)c1cc(Cl)ccc1NS(=O)(=O)c1cccc2nsnc12)C1CCCCC1 | 73% (active)
33 | Cc1cc(C)c(S(=O)(=O)NCC2CCC(C(=O)NCC3CCCO3)CC2)c(C)c1 (stereo unspecified) | inactive
34 | CCC(C)C(NC(=O)C(CC(=O)OCc1ccccc1)NC(=O)OC(C)(C)C)C(=O)NC(Cc1ccccc1)C(N)=O (stereo unspecified) | inactive
35 | CCOC(=O)c1cc2c(=O)n3ccccc3nc2n(CC(C)C)c1=NC(=O)c1ccccc1OCC | inactive
36 | O=c1c(Oc2ccccc2)c(C(F)(F)F)oc2cc(O)ccc12 | 46.2%
37 | CC1(C)CC(=O)C(C(c2cccc(OCc3ccccc3)c2)C2C(=O)CC(C)(C)CC2=O)C(=O)C1 | 91.9% (active)
38 | CCOc1cc2c(C(=O)N3CCN(c4ccccn4)CC3)cn(CC(C)C)c(=O)c2cc1OCC | 3.9%
39 | CC1CCC(C(C)C)C(OCC(O)CN2CCC(CN3C(=O)c4cccc5cccc(c45)C3=O)CC2)C1 (stereo unspecified) | 93.4% (active)
40 | CCCc1cc(=O)oc2cc(OC(C)=O)ccc12 | 17.6%
41 | N#CC1=C(SCC(=O)Nc2ccc(Cl)cc2)NC(=O)C(C#N)C12CCCCC2 (stereo unspecified) | 52.1%
42 | CCN(CC)CC(=O)N1CCCc2c1c(=O)oc1ccc(OC(C)=O)cc21 | inactive
43 | CCOc1ccc2c(=O)c(Oc3ccccc3)c(C(F)(F)F)oc2c1 | inactive
44 | CC1=C(C(=O)OC2CCCCC2)C(c2cccc(O)c2)C2=C(CC(C)(C)CC2=O)N1 (stereo unspecified) | 20.5%
45 | COC(=O)C1C(=O)C2=C(CC1C)NC(C)=C(C(=O)OCCOC(C)C)C2c1ccc(F)cc1 (stereo unspecified) | 14.3%
46 | CC1(C)C2([N+](=O)[O-])CN3CC1([N+](=O)[O-])CN(C2)C3C(O)C(O)C(O)C(O)CO (stereo unspecified) | inactive
47 | Cc1ccc(C(=O)C2=C(N)OC3=C(C(=O)CC(C)(C)C3)C2c2ccccc2Cl)cc1 (stereo unspecified) | inactive
48 | CCOC(=O)c1cnc2cc(Cl)c(OC)cc2c1NCCC1=CCCCC1 | 0.9%

Row | Compound | inhibition
49 | CN1C(=O)NC(c2cccc([N+](=O)[O-])c2)C2=C1CC(C)(C)CC2=O (stereo unspecified) | inactive
50 | O=C(O)c1ccc([N+](=O)[O-])c2c1NC(C(=O)O)C1CC=CC21 (stereo unspecified) | inactive
51 | CCSCCOC(=O)C1=C(C)NC2=C(C(=O)C(C(=O)OC)C(C)C2)C1c1cccc(F)c1 (stereo unspecified) | 5.8%
52 | CCCc1cc(=O)oc2cc(OCC(=O)OCC)cc(OCC(=O)OCC)c12 | inactive
53 | CCOc1cc(C2Nc3c(ccc4ccccc34)C3=C2CCCC3=O)cc(Br)c1O (stereo unspecified) | inactive
54 | CCOC(=O)C1C(c2cccc([N+](=O)[O-])c2)NC(=O)NC1(O)C(F)(F)F (stereo unspecified) | inactive
55 | CCN(CCCNC(=O)Cn1cnc2sc(C)c(S(=O)(=O)N3CCC(C)CC3)c2c1=O)c1cccc(C)c1 | inactive
56 | O=C(CCCCCn1c(SCC(=O)NCc2ccccc2)nc2ccccc2c1=O)NCc1ccco1 | 3.6%
57 | Cc1ccc2nc3c(cc(C(=O)NCc4ccco4)c(=N)n3C3CCCC3)c(=O)n2c1 | inactive
58 | CCOc1cc2oc(C(F)(F)F)c(Oc3ccccc3)c(=O)c2cc1CC | 27.9%
59 | O=C(O)C1CCCCC1C(=O)N1CCN(C/C=C/c2ccccc2)CC1 (stereo unspecified) | inactive
60 | CNC(=O)C1CCC(CNS(=O)(=O)c2ccc(NC(C)=O)cc2)CC1 (stereo unspecified) | inactive
61 | COc1ccc(C2/C(=C(\O)c3ccc(F)cc3)C(=O)C(=O)N2CCCCCC(=O)O)c(OC)c1 (stereo unspecified) | 23.3%
62 | COc1ccc(OC)c(C2/C(=C(\O)c3ccc(F)cc3)C(=O)C(=O)N2CCCCCC(=O)O)c1 (stereo unspecified) | 84.5% (active)
63 | CCCc1cc2c(=O)c(-c3nc(C)cs3)coc2cc1OC(C)=O | inactive
64 | COc1cc(C2C(C(=O)OC3CCCCCC3)=C(C)NC3=C2C(=O)CC(C)(C)C3)cc([N+](=O)[O-])c1O (stereo unspecified) | 59.7%
65 | CCCCCCc1cc2c3c(c(=O)oc2cc1OCC(=O)O)CCC3 | 74.7% (active)
66 | COC(=O)c1c(-c2ccccc2)csc1NC(=O)C1CCCCC1C(=O)O (stereo unspecified) | inactive
67 | CC(C)C(C(=O)O)N1C(=O)/C(=C2/C(=O)N(C)c3ccccc32)SC1=S (stereo unspecified) | 94.4% (active)
68 | CC1(C)CC(=O)C(C(c2ccc3ccccc3c2)C2C(=O)CC(C)(C)CC2=O)C(=O)C1 | 80.9% (active)
69 | CC(C)C(C(=O)Nc1nccs1)N1C(=O)c2ccccc2C1=O (stereo unspecified) | 17.3%
70 | CCOC(=O)c1cnc2ccc(OC)cc2c1NC1CCCCC1 | 99.3% (active)
71 | CSc1nc(OCC(=O)c2ccc(Cl)cc2)c2c3c(sc2n1)CCCC3 | inactive
72 | CCOC(=O)c1c(-c2ccc(OC)cc2)csc1NC(=O)C1CCCCC1C(=O)O (stereo unspecified) | 3%

Row | Compound | inhibition
73 | CCCOCCOC(=O)C1=C(C)NC2=C(C(=O)C(C(=O)OC)C(C)C2)C1c1ccc(N(C)C)cc1 (stereo unspecified) | 78.6% (active)
74 | CCCN(CCC)Cc1c(O)ccc2c(=O)c(Oc3ccc(OC)cc3)c(C(F)(F)F)oc12 | inactive
75 | CCCOCCOC(=O)C1=C(C)NC2=C(C(=O)C(C(=O)OC)C(C)C2)C1c1cccc(OC)c1 (stereo unspecified) | 37.6%
76 | N#CC1=C(SCC(=O)Nc2ccc(F)cc2)NC(=O)C(C#N)C12CCCCC2 (stereo unspecified) | 15.5%
77 | CCOC(=O)C1CCC(CN(Cc2ccccc2C)S(=O)(=O)c2cccc(C(F)(F)F)c2)CC1 (stereo unspecified) | inactive
78 | O=S(=O)(NC1CCCCCCC1)c1cccc2nsnc12 | inactive
79 | CC(c1ccccc1)N1C(=O)/C(=C/c2c(N3CCCCC3)nc3ccccn3c2=O)SC1=S (stereo unspecified) | inactive
80 | O=C(O)CSc1nc(-c2ccccc2)nc2c1CCCC2 | inactive
81 | CCOC(=O)C1CCC(CN(Cc2cccc(Br)c2)S(=O)(=O)c2cccc(C(F)(F)F)c2)CC1 (stereo unspecified) | inactive
82 | CC(=O)N1CCCc2cc(S(=O)(=O)NC(C(=O)NCc3cccs3)C(C)C)ccc21 (stereo unspecified) | inactive
83 | O=c1oc2cc(O)cc(O)c2c2c1CCC2 | 81.6% (active)
84 | COc1ccc2nc(NC(=O)C(NS(=O)(=O)c3ccc4c(c3)CCN4C(C)=O)C(C)C)sc2c1 (stereo unspecified) | inactive
85 | CCCCCCc1cc2c3c(c(=O)oc2cc1OCC(C)=O)CCC3 | 5.4%
86 | COC(=O)c1c(-c2ccc(C)c(C)c2)csc1NC(=O)C1CCCCC1C(=O)O (stereo unspecified) | 22.4%
87 | CCOC(=O)c1c(NC(=O)C2CCCCC2C(=O)O)sc2c1CCC(C(C)(C)C)C2 (stereo unspecified) | 71.7% (active)
88 | CCOc1ccccc1C(=O)NC1(C(F)(F)F)C(=O)Nc2c1c(=O)[nH]c(=O)n2-c1ccccc1 (stereo unspecified) | 63.1%
89 | COc1cc(C2C(C(=O)OC3CCCCC3)=C(C)NC3=C2C(=O)CC(c2ccc(Cl)cc2)C3)ccc1OC(C)=O (stereo unspecified) | 7%
90 | CC1(C)CC(=O)C2=C(C1)Nc1ncnn1C2c1cccc([N+](=O)[O-])c1 (stereo unspecified) | inactive
91 | CCOc1ccc(C2C3=C(CC(C)(C)CC3=O)Nc3[nH]n(-c4ccccc4)c(=O)c32)cc1 (stereo unspecified) | 76% (active)
92 | COc1ccccc1C1/C(=C(\O)c2ccc(F)cc2)C(=O)C(=O)N1CCCCCC(=O)O (stereo unspecified) | 11.2%
93 | Cc1sc(NC(=O)C2CCCCC2C(=O)O)c(C(N)=O)c1-c1ccc(C(C)(C)C)cc1 (stereo unspecified) | 70.2% (active)
94 | COc1ccc(C2NC(=O)NC(C)=C2C(=O)OC2CCCCCC2)cc1 (stereo unspecified) | inactive
95 | O=S(=O)(NC1CCCC1)c1cccc2nsnc12 | inactive
96 | CCc1cc2c(=O)c(Oc3ccccc3)c(C(F)(F)F)oc2cc1OC | inactive
